Data taken from PubChem BioAssay (Tox21).
Values without a mark were called inactive. A call without a number means that no potency is given here. Calls of active or inactive are those of the source. Unless noted, the call rests on the fitted dose curve; in most records, active means well fitted curve in the direction sought with a large enough effect in the repeat runs; inconclusive means weak or mixed curves; inactive means no such curve, though single readings can be large; an effect the other way counts as inactive or inconclusive.

Experiments:
[1] = qHTS assay for small molecules that induce genotoxicity in human embryonic kidney cells expressing luciferase-tagged ATAD5 (AID 651632); further: nearly all actives have a fitted effect of over 15% in size
In short: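 Cells were seeded at 2,000 per well, dosed with compound, and incubated 16 hr at 37C in 5% CO2. Luciferase activity was then quantified after a 30 min room-temperature incubation with Amplite.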

[2] = qHTS assay for small molecule agonists of the p53 signaling pathway - cell viability (AID 651633; calls by dose curve; further: nearly all actives have a fitted effect of over 30% in size; further: potency means the concentration at half of the fitted maximal effect)
In short: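 Viability counter-read: CellTiter-Glo luminescence (30 min, room temperature) in the same p53RE-bla plates. These plates had been exposed to compounds for 16 h at 37 C.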

[3] = qHTS assay for small molecules that induce genotoxicity in human embryonic kidney cells expressing luciferase-tagged ATAD5 - cell viability (AID 651634; calls by dose curve; further: nearly all actives have a fitted effect of over 25% in size)
In short: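 Cells (HEK293T, luciferase-tagged ATAD5) are seeded at 2,000 per well, dosed with compound or DMSO vehicle, and incubated 15.5 hr at 37C and 5% CO2. CellTiter-Fluor is added for 30 min before fluorescence is measured.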

[4] = qHTS assay for small molecule disruptors of the mitochondrial membrane potential - cell viability (AID 720634; calls by dose curve;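 further: human HepG2 liver cancer cells; series mostly up to about 83 µM; nearly all actives have a fitted effect of over 20% in size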)
In short: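 Cytotoxicity was measured by ATP quantitation in HepG2 wells that had first been treated with compound for 1 hr and stained with m-MPI dye; CellTiter-Glo incubation was 30 min at room temperature.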

[5] = qHTS assay to test for compound auto fluorescence at 590 nm (red) in HepG2 cells (AID 720674)
In short: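 1 hr compound incubation on HepG2 cells, 37 C, 5% CO2; plate read ex 540 nm / em 590 nm; intensities reported as Rose Bengal sodium equivalents.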

[6] = qHTS assay to test for compound auto fluorescence at 535 nm (green) in HepG2 cells (AID 720675)
[7] = qHTS assay to test for compound auto fluorescence at 460 nm (blue) in HEK293 cells (AID 720678)
In short: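 Blue read-out at excitation 405 nm and emission 460 nm follows overnight compound exposure of HEK293 cells at 37C in 5% CO2. Activity is given as auto fluorescence equivalency to triamterene.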

[8] = qHTS assay to test for compound auto fluorescence at 590 nm (red) in HEK293 cells (AID 720679)
In short: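 Red channel, Ex/Em 540/590nm; signal expressed as equivalency to Rose Bengal sodium. HEK293, 2,000 cells/well, 10% dialyzed FBS; 23 nL compound pinned after 4-5 hr attachment; overnight 37C/5% CO2 before reading.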

[9] = qHTS assay to test for compound auto fluorescence at 535 nm (green) in HEK293 cells (AID 720680)
[10] = qHTS assay to test for compound auto fluorescence at 460 nm (blue) in HEK293 cell free culture (AID 720681)
In short: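 Blue fluorescence (Ex 405/Em 460 nm, triamterene-equivalent) was read immediately after pin transfer of compound or DMSO into medium (DMEM, 10% FBS) without cells.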

[11] = qHTS assay to test for compound auto fluorescence at 535 nm (green) in HEK293 cell free culture (AID 720682)
In short: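 No cells present: wells hold DMEM supplemented with 10% FBS, into which compound or vehicle is pinned. Green emission is then recorded (485 nm excitation, 535 nm emission) and scaled to fluorescein.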

[12] = qHTS assay to test for compound auto fluorescence at 590 nm (red) in HEK293 cell free culture (AID 720683)
In short: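 Red-channel autofluorescence of compounds in culture medium (DMEM, 10% FBS), no cells, measured at 540/590 nm. Rose Bengal sodium is the reference fluorophore for equivalence.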

[13] = qHTS assay to test for compound auto fluorescence at 590 nm (red) in HepG2 cell free culture (AID 720684)
In short: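 No cells present: MEM + 10% FBS only. Compound pinned in, red label read (540/590 nm). Activity = fluorescence equivalent to Rose Bengal sodium.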

[14] = qHTS assay to test for compound auto fluorescence at 460 nm (blue) in HepG2 cell free culture (AID 720685)
In short: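 Cell-free plates of MEM plus 10% FBS received 23 nL compound or DMSO vehicle; blue-channel (405/460 nm) intensity scored against triamterene as reference fluorophore.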

[15] = qHTS assay to test for compound auto fluorescence at 535 nm (green) in HepG2 cell free culture (AID 720686)
[16] = qHTS assay to test for compound auto fluorescence at 460 nm (blue) in HepG2 cells (AID 720687)
In short: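 Blue-channel autofluorescence (Ex/Em 405/460 nm, triamterene-equivalent) was measured after 1 hr compound exposure at 37 C, 5% CO2. Cells were HepG2, plated overnight at 37 C in MEM plus 10% FBS.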

[17] = molecular target: Glucocorticoid receptor (Homo sapiens) (UniProt P04150); experiment: qHTS assay to identify small molecule agonists of the glucocorticoid receptor (GR) signaling pathway (AID 720691; active means well fitted activation curve with a large enough effect in the signal ratio in the repeat runs, not every such curve was filed as active; inconclusive means weak or mixed curves, or effect the other way; inactive means no such curve, though single readings can be large or run the other way; the % refers to the signal ratio; further: potency means the concentration at half of the fitted maximal effect)
Glucocorticoid receptor (Homo sapiens), sequence (P04150 whole entry, looked up): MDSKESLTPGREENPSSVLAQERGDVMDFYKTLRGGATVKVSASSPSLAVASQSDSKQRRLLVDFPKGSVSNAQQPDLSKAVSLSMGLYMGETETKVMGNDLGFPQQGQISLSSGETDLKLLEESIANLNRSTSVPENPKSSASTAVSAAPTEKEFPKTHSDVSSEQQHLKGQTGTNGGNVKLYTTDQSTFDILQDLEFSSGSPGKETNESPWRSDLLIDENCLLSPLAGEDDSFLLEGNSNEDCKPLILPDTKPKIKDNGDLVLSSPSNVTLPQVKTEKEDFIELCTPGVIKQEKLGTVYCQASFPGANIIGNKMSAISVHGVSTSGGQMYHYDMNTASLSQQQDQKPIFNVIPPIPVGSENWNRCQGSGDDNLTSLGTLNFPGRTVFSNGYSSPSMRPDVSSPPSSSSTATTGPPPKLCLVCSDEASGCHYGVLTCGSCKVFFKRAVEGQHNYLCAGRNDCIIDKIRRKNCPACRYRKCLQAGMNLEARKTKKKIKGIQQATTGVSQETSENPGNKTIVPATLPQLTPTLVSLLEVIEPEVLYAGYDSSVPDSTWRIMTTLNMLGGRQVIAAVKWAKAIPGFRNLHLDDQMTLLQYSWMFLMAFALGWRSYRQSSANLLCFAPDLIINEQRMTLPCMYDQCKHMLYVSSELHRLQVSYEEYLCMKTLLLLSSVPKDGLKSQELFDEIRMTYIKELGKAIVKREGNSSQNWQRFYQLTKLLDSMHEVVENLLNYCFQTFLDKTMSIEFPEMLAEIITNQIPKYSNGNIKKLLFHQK
In short: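 Steps: seed GR-bla HeLa cells, incubate 4 h at 37 C/5% CO2; pin-transfer DMSO-dissolved compounds; incubate 18 h at 37 C; add LiveBLAzer B/G FRET substrate; after 2 h at room temperature, measure fluorescence.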

[18] = molecular target: Glucocorticoid receptor (Homo sapiens) (UniProt P04150); experiment: qHTS assay to identify small molecule antagonists of the glucocorticoid receptor (GR) signaling pathway (AID 720692; active means well fitted inhibition curve with a large enough effect in the signal ratio in the repeat runs, not every such curve was filed as active; inconclusive means weak or mixed curves, or effect the other way; inactive means no such curve, though single readings can be large or run the other way; the % refers to the signal ratio)
In short: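 Antagonism was scored as loss of dexamethasone-driven (5 nM final) reporter signal in HeLa cells bearing a glucocorticoid response element–beta-lactamase construct, after 18 h compound exposure at 37 C and 2 h FRET substrate loading.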

[19] = qHTS assay for small molecule disruptors of the mitochondrial membrane potential (AID 720635); further: potency means the concentration at half of the fitted maximal effect
In short: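 Mitochondrial membrane potential tracked with Mito-MPS dye, red aggregates (ex 540/em 590 nm) against green monomers (ex 490/em 535 nm). Compound treatment 1 hr at 37C, dye 30 min in HepG2.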

[20] = qHTS assay for small molecule agonists of the p53 signaling pathway (AID 651631; calls by dose curve; further: nearly all actives have a fitted effect of over 15% in size; further: potency means the concentration at half of the fitted maximal effect)
In short: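 Agonist mode screen using a stably integrated beta-lactamase gene under p53 response elements in HCT-116 cells. Compound exposure lasts 16 h at 37 °C; fluorescence intensity is measured following 2 h FRET substrate loading.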

SMILES | Potency [1] | Potency [2] | Potency [3] | Potency [4] | outcome [5] | outcome [6] | Potency [7] | outcome [8] | outcome [9] | Potency [10] | outcome [11] | outcome [12] | outcome [13] | Potency [14] | outcome [15] | Potency [16] | Potency [17] | Potency [18] | Potency [19] | Potency [20]
CC1=C(C=O)C(C)(C)CCC1 | inactive | inactive | inactive | inactive | inactive | inactive | inactive | inactive | inactive | inactive | inactive | inactive | inactive | inactive | inactive | inactive | inactive | inactive | – | –
CO/N=C1\CN(c2nc3c(cc2F)c(=O)c(C(=O)O)cn3C2CC2)CC1CN (configuration not stated) | inactive | inactive | inactive | inactive | inactive | inactive | inactive | – | inactive | inactive | inactive | – | inactive | inactive | inactive | – | inactive | inactive | inactive | –
c1cnc2c(n1)CCCC2 | inactive | inactive | – | inactive | inactive | inactive | inactive | inactive | inactive | – | inactive | inactive | inactive | inactive | inactive | inactive | – | – | – | inactive
C=CCOC(=O)/C=C\C(=O)OCC=C | inactive | inactive | inactive | inactive | inactive | inactive | inactive | inactive | inactive | inactive | inactive | inactive | inactive | inactive | inactive | inactive | inactive | – | – | –
O=S1OCCO1 | inactive | inactive | inactive | – | inactive | – | inactive | inactive | inactive | inactive | inactive | inactive | inactive | inactive | inactive | inactive | – | – | – | inactive
ON(Cc1ccccc1)Cc1ccccc1 | inactive | inactive | inactive | inactive | inactive | inactive | inactive | – | inactive | inactive | inactive | inactive | inactive | inactive | – | inactive | inactive | – | inactive | –
Nc1nc(Cl)nc2c1ncn2[C@@H]1O[C@H](CO)[C@@H](O)[C@@H]1F | – | 133 nM (active) | inactive | inactive | inactive | – | inactive | inactive | inactive | – | inactive | inactive | inactive | inactive | inactive | inactive | – | – | – | 84.1 nM (active)
CC1=NN(c2ccc(C(=O)O)cc2)C(=O)C1 | inactive | inactive | inactive | inactive | inactive | inactive | inactive | inactive | inactive | inactive | inactive | inactive | inactive | inactive | inactive | inactive | – | – | inactive | –
CC(C)=CC=O | inactive | inactive | inactive | inactive | inactive | inactive | inactive | – | – | inactive | inactive | inactive | inactive | inactive | – | inactive | inactive | – | inactive | –
O=c1[nH]c2ccc(S(=O)CCN3CCC(Cc4ccc(F)cc4)CC3)cc2o1 (configuration not stated) | inactive | inactive | inactive | inactive | inactive | inactive | inactive | inactive | inactive | inactive | inactive | inactive | inactive | inactive | inactive | inactive | inactive | inactive | – | –
COC(=O)CC(=O)C(C)(C)C | inactive | inactive | inactive | inactive | inactive | inactive | inactive | inactive | inactive | inactive | inactive | – | inactive | inactive | inactive | inactive | inactive | inactive | inactive | –
CC[C@H](NC(=O)c1cc(F)ccc1NS(=O)(=O)c1cccc2cccnc12)c1ccccc1 | inactive | inactive | inactive | inactive | inactive | inactive | inactive | inactive | inactive | inactive | inactive | inactive | – | inactive | inactive | inactive | – | – | 2050 nM (active) | –
CCCCC(=O)O[C@]1(C(=O)CO)CC[C@H]2[C@@H]3CCC4=CC(=O)CC[C@]4(C)[C@H]3[C@@H](O)C[C@@]21C | inactive | – | inactive | – | inactive | – | inactive | inactive | inactive | inactive | inactive | inactive | inactive | inactive | inactive | – | 42.5 nM [inconclusive] (active) | – | inactive | inactive
CCCOc1ccc(S(=O)(=O)N2CCN(CC)CC2)cc1-c1nc2c(CC)n(Cc3ccccn3)nc2c(=O)[nH]1 | inactive | inactive | inactive | inactive | inactive | inactive | inactive | inactive | inactive | inactive | inactive | inactive | inactive | inactive | inactive | inactive | inactive | – | – | –
